Hits are enriched below; roughly 3.9% of the tested compounds scored in any of these assays.
MazEF act: MazEF (E. coli) toxin RNase activation | P0AE70 | FAM/BHQ RNA-DNA oligo cleavage fluorescence, 5 h | activation, % at 20 µM | 350,000 tested, 0.32% active | AID 504720; in the data active = activation above about 50%
Target sequence (P0AE70 whole entry, looked up): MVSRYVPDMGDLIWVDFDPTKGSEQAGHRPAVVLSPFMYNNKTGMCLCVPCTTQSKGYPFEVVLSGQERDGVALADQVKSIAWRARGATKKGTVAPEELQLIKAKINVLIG
Autofluor counter: compound fluorescence in toxin protease inhibitor counterscreen; compound autofluorescence counterscreen, microsphere flow cytometry; active compounds read high; fluorescence intensity (concentration not given with the values); 360,000 tested, 3.1% active; AID 624483; in the data active = fluorescence intensity above about 16000; inconclusive = no clear call, values can overlap the other calls
BoNT-A LC inh2: BoNT A light chain protease inhibition; multiplex microsphere protease substrate cleavage, flow cytometry; inhibition, % at 10 µM; 360,000 tested, 0.17% active; AID 588499; also: plate controls were buffer without enzyme for full effect and enzyme alone for no effect
BoNT-F LC inh: inhibitors of Botulinum neurotoxin F light chain protease. Multiplex microsphere protease cleavage assay, flow cytometry. inhibition, % at 10 µM. 360,000 tested, 0.22% active; in the data active = inhibition above about 35%, passing the limit was not always enough; inconclusive = no clear call, values can overlap the other calls; also: plate controls were buffer without enzyme for full effect and enzyme alone for no effect
BH1578 lux ind: induces V. cholerae light production without autoinducers | V. cholerae BH1578 lux reporter, luminescence, 6 h | activation, % at 18.7 µM | 350,000 tested, 0.16% active | AID 588436; in the data active = activation mostly above about 9.7%, no sharp cut-off; inconclusive = no clear call, values can overlap the other calls; inactive = mostly below about 3.7%
Anthrax LF prot: anthrax lethal factor protease inhibition. P15917. multiplex microsphere protease cleavage assay, LF. inhibition, % at 10 µM. 360,000 tested, 0.12% active. AID 588501; also: plate controls were buffer without enzyme for full effect and enzyme alone for no effect
Starred values were filed as active, the others as inactive; i = inactive; ? = inconclusive; / = no result given; + = active, no number. Rule as the data show it, unless noted: active = inhibition above about 30%; inconclusive = no clear call, values can overlap the other calls; inactive = below that.

SMILES | MazEF act | Autofluor counter | BoNT-A LC inh2 | BoNT-F LC inh | BH1578 lux ind | Anthrax LF prot
CN(C)c1ccc(/C=C/C=C/c2sc3ccccc3[n+]2C)cc1 | 22.4 | / | / | / | -0.5 | /
CC(=O)Nc1cc(-c2ccoc2)cn2c(-c3ccccc3)cnc12 | / | 3975 | 0.8 | -0.7 | i | -7.6
O=c1[nH]cnc2c1ncn2C1CCC(CO)O1 (centres undefined) | / | 6308 | 0.2 | -1.5 | / | -5.7
CS(=O)(=O)N1CCN(C(=O)c2ccccc2)C1 | 7.3 | 16660* | -0.5 | -0.3 | 0.0 | -1.5
O=C(O)CCCCCNC(=O)c1ccncc1 | -10.7 | 19428* | ? | -0.4 | i | -5.2
O=C(CCc1ccccc1)n1nc(-c2ccccc2)nc1NCc1ccco1 | 0.3 | 23164* | -3.0 | -4.2 | 0.6 | -4.6
COc1ccc(CNc2oc(C)nc2C#N)cc1 | 9.8 | 20862* | ? | -4.4 | -2.9 | 0.6
COc1ccc(/C=C\C(=O)NCc2ccc3c(c2)cc(C)n3C)cc1OC | -5.1 | 2367 | 61.8* | -97.8 | -1.6 | -62.7
COc1ccc(N(CC(=O)Nc2cccc(C)c2C)S(=O)(=O)c2c(C)[nH]c(=O)[nH]c2=O)cc1 | 1.1 | 4166 | 0.1 | -1.9 | -0.2 | -4.8
CCCCSc1nnc(CCCCCNC(=O)OC(C)(C)C)o1 | 4.8 | 16992* | -0.9 | -1.9 | -6.2 | -3.6
O=c1[nH]c(CSc2nnc(-c3ccccc3)n2-c2ccccc2)nc2ccccc12 | 0.1 | 2014 | -0.3 | -7.5 | i | 1.8
O=C(CSc1nc2ccccc2c(=O)n1NC(=O)c1ccccc1)c1ccccc1 | 0.4 | 22548* | -0.4 | 1.3 | 3.6 | -5.2
CC1(C(=O)NC(=S)N(Cc2ccccc2)c2ccccn2)CC1(Cl)Cl (centres undefined) | -5.1 | 2700 | -0.7 | -12.9 | -0.2 | -0.5
CCn1c(C)cc(C=C2C(=O)c3ccccc3C2=O)c1C | 78.7* | 2287 | 6.9 | -0.9 | -0.8 | 3.3
Cc1[nH]c2ccccc2c1/C=C(\C#N)C(=O)NCc1ccccc1 | 105.7* | 11132 | 52.8* | -25.0 | -0.6 | 7.4
CSc1nsc(SCC(=O)Nc2c(C)n(C)n(-c3ccccc3)c2=O)n1 | 0.9 | 20801* | 2.1 | 0.8 | i | 0.9
O=C(COc1ccccc1)Nc1nc(-c2ccc(S(=O)(=O)N3CCOCC3)cc2)cs1 | 3.9 | 4490 | 0.5 | 3.3 | -1.3 | 0.1
CN(C)CCCNCCCNC(=O)c1ccncc1 | 2.3 | 21704* | 1.3 | -0.5 | i | -7.6
COC(=O)c1ccc(NC(=O)CSc2nnc(C)n2-c2ccccc2)cc1 | -2.7 | 19301* | 8.9 | 13.2 | -0.5 | -7.6
CC(C)COC(=O)C(C)Nc1n[nH]c(=S)[nH]c1=O (centres undefined) | -6.4 | 3219 | -0.6 | 2.9 | + | -11.1
COc1ccc(C(=O)N2CCCC(c3nc(-c4ccc(OC)c(OC)c4)no3)C2)c(OC)c1 (centres undefined) | 1.7 | 20939* | 4.9 | 5.4 | i | -9.3
c1ccc(OCc2nc3ccccc3[nH]2)cc1 | 1.8 | 22117* | 0.4 | -1.8 | -5.3 | -4.6
O=C(CN1CCN(c2ccccc2F)CC1)NC(=O)NC1CCCCC1 | 1.5 | 2851 | -0.6 | 1.2 | 5.0 | -11.7
CC1=NC(Nc2nc(C)c3ccccc3n2)=NC(C)(C)C1 | 7.0 | 24864* | 1.8 | -8.2 | -2.0 | 4.8
COc1ccc(N(CC(O)Cn2cnc3ccccc32)S(=O)(=O)c2ccc(C)cc2)cc1 (centres undefined) | 4.4 | 2479 | 0.2 | -1.6 | -0.3 | -4.8
SMILES | MazEF act | Autofluor counter | BoNT-A LC inh2 | BoNT-F LC inh | BH1578 lux ind | Anthrax LF prot
CC(O)(CS(=O)(=O)Cc1ccccc1)C(=O)Nc1ccc(C(F)(F)F)cc1 (centres undefined) | 3.3 | 23000* | ? | -2.0 | i | 1.2
O=c1c(-c2ccc(Oc3ccccc3)cc2)[n+]([O-])c2ccccc2n1OCc1ccccn1 | -13.3 | 9164 | -0.7 | -4.9 | -0.3 | -15.9
C=CCOc1ccccc1CN1CCN(CCc2ccccc2)C(CCO)C1 (centres undefined) | 1.6 | 3612 | 1.1 | -17.7 | i | -5.3
O=S(=O)(c1ccccc1)c1nc(-c2ccco2)oc1NCCCN1CCOCC1 | 9.8 | 4174 | 0.6 | 16.2 | 3.6 | -1.8
COC(=O)c1ccccc1NC(=S)NC(=O)CC(C)C | -1.2 | 22351* | 2.3 | 1.3 | -0.3 | -1.0
CCOC(=O)C1=C(C)NC(C)=C(C(=O)OCC)C1c1ccncc1 | 5.0 | 3874 | 0.0 | 5.2 | i | 5.1
COc1ccc(OC)c(S(=O)(=O)NC(=O)C2(C)CCN2C(=O)C2(c3ccc(Cl)cc3)CC2)c1 (centres undefined) | / | 3702 | 0.2 | 10.4 | 0.3 | 8.8
COc1cccc(OCCOc2c(OC)cccc2OC)c1 | -5.1 | 3426 | 0.4 | 36.7* | i | -0.6
COC(=O)c1ccc(NC(=O)CSCc2ccccc2)cc1 | 1.6 | 2728 | 0.7 | -3.1 | 0.0 | 1.1
Cc1ccsc1C=Nc1ccc(O)cc1 | 17.5 | 16460* | 0.5 | -2.0 | i | -2.6
COc1cccc(CNS(=O)(=O)c2cc(CN3C(=O)c4cccnc4C3=O)ccc2OC)c1 | 7.6 | 4400 | 0.7 | -0.4 | -0.3 | -3.2
Oc1[nH]c(=S)sc1C=C1N=c2ccccc2=N1 | 2.2 | 3873 | -2.8 | ? | -0.3 | -3.3
O=C(O)CC(c1ccc(Br)cc1)N1Cc2ccccc2C1=O (centres undefined) | -3.4 | 2984 | -0.3 | -6.8 | i | 13.7
O=C(NCc1ccc2c(c1)OCO2)c1nn(-c2ccccc2)c(=O)c2ccccc12 | -3.0 | 21677* | ? | -8.4 | 1.4 | -8.8
Cc1ccc(Cl)cc1NC(=O)C1C2CCC(O2)C1C(=O)O (centres undefined) | 6.5 | 3556 | -2.9 | 2.6 | i | -3.0
CCn1c(SCC(=O)NC2CCCC2)nnc1C(C)C | 6.5 | 3629 | 4.7 | 11.2 | -0.4 | 6.7
O=C(Nc1cccc(C(F)(F)F)c1)c1ccc2nc(-c3ccco3)c(-c3ccco3)nc2c1 | 9.2 | 3371 | 63.4* | -6.9 | -0.6 | 28.5
Cc1ccccc1NP(=O)(c1ccccc1)c1nc2ccccc2s1 (centres undefined) | 1.6 | 4177 | 0.4 | -2.4 | i | -1.3
CCOC(=O)c1ccc(NC(=O)CC2SC3=NCCN3C2=O)cc1 (centres undefined) | 2.0 | 5738 | -0.4 | -1.1 | i | -13.8
N#Cc1nc(COc2ccc(Br)cc2)oc1NCCN1CCOCC1 | -9.8 | 23449* | -2.1 | -2.5 | i | 0.2
CC(=O)Nc1ccc(S(=O)(=O)NCCSCc2c(Cl)cccc2Cl)cc1 | -8.0 | 21984* | -3.7 | -7.3 | i | -2.4
CCOc1cc(/C=C2/SC(=S)NC2=O)ccc1OC(=O)c1ccco1 | 31.0 | 3426 | 0.7 | -3.0 | i | -3.7
CCOc1ccc(-c2c(=O)n(OCc3ccccn3)c3ccccc3[n+]2[O-])cc1 | 1.1 | 22653* | 1.3 | 1.0 | i | 0.3
CC(C)Cn1cnc2c1c(=O)n(CC(=O)NC(=O)NC(C)(C)C)c(=O)n2Cc1ccccc1 | 7.6 | 3835 | -0.4 | -0.7 | -0.6 | 8.8
